# Activity calls are given as the source filed them. The calls were made as follows: active = hit-call score of the fitted dose curve at least 0.9, where 1 is the maximum; inactive = score below 0.9.
# Biological target: Nuclear respiratory factor 1 (Homo sapiens) (UniProt Q16656)
# Experiment: ATG_NRF1_CIS: Attagene CIS-FACTORIAL HepG2 Assay for human Nuclear Respiratory Factor 1 (NRF1) Orphan Gene (AID 2282987)
# Settings: HepG2 NRF1 cis-element reporter, Attagene multiplex; actives raise or lower the signal
# Description: ATG_CIS is a cell-based, multiplexed-readout assay that uses HepG2, a human liver cell line, with measurements taken at 24 hours after chemical dosing in a 24-well plate.ATG_NRF1_CIS is one of 52 assay component(s) measured or calculated from the ATG_CIS assay. It is designed to make measurements of mRNA induction, a form of inducible reporter, as detected with fluorescence intensity signals by Reverse transcription polymerase chain reaction (RT-PCR) and Capillary electrophoresis technology.Data from the assay component ATG_NRF1_CIS was analyzed into 1 assay endpoint. This assay endpoint, ATG_NRF1_CIS, was analyzed with bidirectional fitting relative to DMSO as the negative control and baseline of activity. Using a type of inducible reporter, measures of mRNA for gain or loss-of-signal activity can be used to understand the reporter gene at the transcription factor-level as they relate to the gene NRF1. Furthermore, this assay endpoint can be referred to as a primary readout, because this assay has produced multiple assay endpoints where this one serves a reporter gene function. To generalize the intended target to other relatable targets, this assay endpoint is annotated to the dna binding intended target family, where the subfamily is nuclear respiratory factors.
# Human liver HepG2 cells are transiently transfected with multiple reporter transcription units (MRTUs) in 6-well plates using FuGene 6 reagent (Roche; 3 ml FuGene/1 mg DNA). The MRTU constructs are regulated by a cis-regulating element (promoter). […] A major difference between the CIS and TRANS system is that in CIS activities of endogenous TFs are measured, whereas the TRANS assay evaluates changes in activities of exogenous, chimeric NR-Gal4 proteins. […] At the end of 24 hour incubation, total RNA was isolated using TriZol reagent (Invitrogen). The isolated RNA is then reverse-transcribed using oligo(dT) primer and Mo-MLV reverse transcriptase (Invitrogen) with DNAse I (Ambion) treatment for 30 min. The one-tenth of the produced cDNA was amplified by PCR using Taq DNA polymerase (Invitrogen) and two reporter sequence-specific primers. The PCR products were fluorescently labeled by primer extension with 6-arboxyfluorescein (6-FAM) 5'-labeled reporter sequence-specific primer (2 min at 95 C, 20 s at 68 C and 10 min at 72 C) and these products were digested with 5U of HpaI (New England Biolabs) for 2h at 37 C. The fragments were purified using Qiaquick PCR columns (Qiagen), analyzed on an ABI 3130xL genetic analyzer (Applied Biosystems) with peak positions identified by using a set of X-rhodamine (ROX)-labeled MapMarker1000 molecular weight standards (BioVentures). The raw capillary electrophoresis data was processed using Attagraph software (Attagene).
# Chain of Nuclear respiratory factor 1 (Homo sapiens) (Q16656 whole entry, looked up): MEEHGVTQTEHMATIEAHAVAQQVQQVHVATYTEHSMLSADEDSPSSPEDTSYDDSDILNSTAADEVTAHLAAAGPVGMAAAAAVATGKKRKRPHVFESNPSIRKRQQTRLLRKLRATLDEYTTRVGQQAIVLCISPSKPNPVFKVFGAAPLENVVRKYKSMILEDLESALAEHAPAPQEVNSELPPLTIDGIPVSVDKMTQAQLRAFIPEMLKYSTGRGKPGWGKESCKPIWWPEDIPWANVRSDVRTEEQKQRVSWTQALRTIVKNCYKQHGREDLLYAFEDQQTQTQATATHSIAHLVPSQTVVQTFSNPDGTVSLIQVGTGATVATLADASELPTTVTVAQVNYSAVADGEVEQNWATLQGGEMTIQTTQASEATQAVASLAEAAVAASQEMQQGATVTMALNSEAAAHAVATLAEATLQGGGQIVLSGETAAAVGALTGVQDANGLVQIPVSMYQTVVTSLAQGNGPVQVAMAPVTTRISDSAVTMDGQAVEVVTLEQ
Compound,outcome,AC50
O=C1CCCN1CCO,inactive,–
C=C(C)c1cccc(C(C)(C)N=C=O)c1,inactive,–
COC=O,inactive,–
O=CC1CC1,inactive,–
CCC(Cc1ccccc1)(C(=O)c1ccc(N2CCOCC2)cc1)N(C)C (stereo not given),–,30.3 µM (active)
C=CC(C)(CCC=C(C)C)OC(=O)CC(C)C (stereo not given),inactive,–
CC(=O)OC1C2(C)CCC(C2)C1(C)C (stereo not given),inactive,–
CC(C)c1ccc2c(c1)CC[C@H]1[C@](C)(CN)CCC[C@]21C,inactive,–
Cc1cc(C)c(C)c(O)c1,inactive,–
COC(=O)/C=C/C(C)=C\C=C\C(C)=C\C=C\C=C(C)\C=C\C=C(C)\C=C\C(=O)O,inactive,–
CC1(C)O[C@@H]2C[C@H]3[C@@H]4C[C@H](F)C5=CC(=O)C=C[C@]5(C)[C@@]4(F)[C@@H](O)C[C@]3(C)[C@]2(C(=O)CO)O1,inactive,–
CC(=O)OCCC1CCCCC1,inactive,–
N#CCc1ccc(Cl)cc1Cl,inactive,–
CCOc1ccc(N)c([N+](=O)[O-])c1,inactive,–
CCCCCCCCCCCCCOP(=O)(O)O,inactive,–
c1c[nH]cn1,inactive,–
Cc1cccc(N(C)C(=S)Oc2ccc3ccccc3c2)c1,inactive,–
CCCCCCCCC(=O)OCC,inactive,–
CCCCCCCCCCOC(C)=O,inactive,–
CN(C)c1ccc(C(=N)c2ccc(N(C)C)cc2)cc1,inactive,–

Compound,outcome,AC50
CC=CCO,inactive,–
C1CN(SSN2CCOCC2)CCO1,inactive,–
CCCCCCOc1cc(C)c(O)c(C)c1C,inactive,–
CCCCCCC(O)CO (stereo not given),inactive,–
O=C1CCCCCCCCCCC(=O)OCCO1,inactive,–
CC(C)(C)c1n[nH]c(=O)n(N)c1=O,inactive,–
Cc1cnc(NC(=O)C2=C(O)c3ccccc3S(=O)(=O)N2C)s1,inactive,–
CCN(Cc1cccc(S(=O)(=O)O)c1)c1ccc(C(=C2C=CC(=[N+](CC)Cc3cccc(S(=O)(=O)[O-])c3)C=C2)c2ccccc2)cc1,inactive,–
CC=CC(F)(F)C(F)(F)C(F)(F)F,inactive,–
O=C(OCC1CCC2OC2C1)C1CCC2OC2C1 (stereo not given),inactive,–
CC[C@H]1OC(=O)[C@H](C)[C@@H](O[C@H]2C[C@@](C)(OC)[C@@H](O)[C@H](C)O2)[C@H](C)[C@@H](O[C@@H]2O[C@H](C)C[C@H](N(C)C)[C@H]2O)[C@](C)(O)C[C@@H](C)C(=NOCOCCOC)[C@H](C)[C@@H](O)[C@]1(C)O,inactive,–
c1ccc2c(c1)ccc1ncccc12,inactive,–
CO[Si](CCC1CCC2OC2C1)(OC)OC (stereo not given),inactive,–
CC(C)=CCCC(C)C=O (stereo not given),inactive,–
O=C(Nc1ccccc1SSc1ccccc1NC(=O)c1ccccc1)c1ccccc1,inactive,–
O=P(O)(O)Oc1ccccc1,inactive,–
CCCNC(=O)NS(=O)(=O)c1ccc(Cl)cc1,inactive,–
CC(=O)Oc1ccc(C(C)=O)cc1,inactive,–
c1ccc(-c2ccccn2)nc1,inactive,–
CC(=O)c1ccc[nH]1,inactive,–

# From PubChem BioAssay (EPA / NIEHS)
